# Reference: PubChem BioAssay AID651739 (Broad Institute, 2012)
# The campaign covered roughly 5,600 compounds. About 4,100 (73%) were called active. Not shown: some 4% with an inconclusive outcome. So high a share suggests a set chosen from earlier hits. Only a sample is shown. Unmarked numbers belong to inactive results.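 The calls were made as follows: active = mean replicate inhibition above about 95% and at least 55% of replicates individually reaching it (limit read from the data); inconclusive = only one of the two criteria is met; inactive = neither criterion is met.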
# Assay: blockers of Trypanosoma cruzi growth in host cells – cell-based, NIH3T3 host, beta-gal parasite, luminescence, cherry-pick, confirmation (AID 651739)
# Settings: T. cruzi beta-gal in NIH3T3, GalScreen luminescence, 90 h; at 8.35 µM; active compounds read high
row,SMILES,inhibition
1,COc1ccc(S(=O)(=O)Nc2ccc3c(c2)C(=O)N([C@@H](C)CO)C[C@H](C)[C@@H](CN(C)Cc2ccc(C(F)(F)F)cc2)O3)cc1,88.7%
2,Cc1ccc(S(=O)(=O)Nc2ccc3c(c2)C(=O)N([C@H](C)CO)C[C@H](C)[C@H](CN(C)C(=O)Nc2ccc(F)cc2)OCCCC[C@H](C)O3)cc1,108% (active)
3,Cc1ccc(S(=O)(=O)N(C)C[C@@H]2Oc3ncc(-c4cc5ccccc5o4)cc3C(=O)N([C@H](C)CO)C[C@@H]2C)cc1,105% (active)
4,C[C@H](CO)N1C[C@H](C)[C@@H](CN(C)S(=O)(=O)c2ccc(F)cc2)Oc2cc(C3=CCCC3)ccc2S1(=O)=O,94.1%
5,C[C@H](O)C#Cc1ccc([C@H]2[C@H]3CN(S(=O)(=O)Cc4ccccc4)CCCCN3[C@H]2CO)cc1,72.1%
6,C[C@H]1CN([C@@H](C)CO)C(=O)c2cccc(NS(=O)(=O)c3cn(C)cn3)c2O[C@@H]1CN(C)CC1CCCCC1,46.2%
7,C[C@H](CO)N1C[C@H](C)[C@H](CN(C)C(=O)C2CCCCC2)Oc2ncc(C#Cc3cccc(F)c3)cc2C1=O,102% (active)
8,C[C@@H]1CCCCO[C@H](CN(C)C(=O)Nc2cccc3ccccc23)[C@H](C)CN([C@H](C)CO)C(=O)c2cc(NS(=O)(=O)c3cccs3)ccc2O1,103% (active)
9,Cc1ccc(S(=O)(=O)N2C[C@@H](O)COC[C@@H]3O[C@H](CC(=O)NCc4ccc(Cl)c(Cl)c4)CC[C@H]32)cc1,103% (active)
10,C[C@H]1CCCCO[C@@H](CN(C)S(=O)(=O)c2cccs2)[C@@H](C)CN([C@@H](C)CO)C(=O)c2cc(NS(=O)(=O)c3ccc(Cl)cc3)ccc2O1,101% (active)
11,COc1ccc(C#Cc2ccc([C@@H]3[C@@H](CO)N4CCCCN(C(=O)c5ccncc5)C[C@@H]34)cc2)cc1,80.6%
12,CC(=O)N1[C@H](CNC(=O)C2CC2)[C@@H](c2ccc(-c3cccc(F)c3)cc2)[C@@H]1CO,19.2%
13,C[C@H](CO)N1C[C@H](C)[C@@H](CN(C)Cc2ccncc2)Oc2cc(Br)ccc2S1(=O)=O,95.7% (active)
14,C[C@@H]1CN([C@H](C)CO)S(=O)(=O)c2ccc(C#CC3CCCC3)cc2O[C@@H]1CN(C)Cc1cccnc1,98.8% (active)
15,C[C@@H]1CCCCO[C@H](CN(C)S(=O)(=O)c2cccs2)[C@H](C)CN([C@H](C)CO)C(=O)c2cc(NS(=O)(=O)c3ccc(F)cc3)ccc2O1,109% (active)
16,COc1cccc(S(=O)(=O)Nc2ccc3c(c2)[C@H]2C[C@H](CC(=O)NCc4ccc(Cl)cc4)O[C@H](CO)[C@H]2O3)c1,104% (active)
17,C[C@@H]1CN([C@H](C)CO)C(=O)c2cccc(NC(=O)c3ccc(-c4nccs4)cc3)c2O[C@@H]1CN(C)C(=O)Nc1ccc(C(F)(F)F)cc1,104% (active)
18,CC(C)CC#Cc1ccc2c(c1)O[C@H](CN(C)C(=O)C1CC1)[C@@H](C)CN([C@@H](C)CO)S2(=O)=O,111% (active)
19,C[C@@H]1CN([C@H](C)CO)C(=O)c2cc(NC(=O)Nc3ccc(F)cc3)ccc2O[C@@H](C)CCCCO[C@@H]1CN(C)CC1CCCCC1,90.7%
20,C[C@H]1CN([C@@H](C)CO)C(=O)CCCn2cc(nn2)CO[C@H]1CN(C)C(=O)c1ccccc1,103% (active)
21,COc1ccc(S(=O)(=O)N(C)C[C@H]2OCCCC[C@H](C)Oc3ccc(NS(=O)(=O)c4ccc(F)cc4)cc3C(=O)N([C@@H](C)CO)C[C@@H]2C)cc1,106% (active)
22,C[C@H]1CN([C@@H](C)CO)S(=O)(=O)c2ccc(C#CC3CCCC3)cc2O[C@@H]1CN(C)C(=O)c1cccc(F)c1,96.6% (active)

row,SMILES,inhibition
1,C[C@@H]1CCCCO[C@@H](CN(C)Cc2ccc(Cl)c(Cl)c2)[C@H](C)CN([C@H](C)CO)C(=O)c2cc(NC(=O)Nc3ccc(F)cc3)ccc2O1,88.5%
2,CC(C)NC(=O)Nc1ccc2c(c1)C(=O)N([C@H](C)CO)C[C@H](C)[C@H](CN(C)C(=O)Nc1ccc(C(F)(F)F)cc1)OCCCC[C@@H](C)O2,110% (active)
3,C[C@@H]1CCCCO[C@H](CN(C)S(=O)(=O)c2ccc(F)cc2)[C@H](C)CN([C@@H](C)CO)C(=O)c2cc(NS(=O)(=O)c3ccccc3)ccc2O1,109% (active)
4,CC(C)CC#Cc1ccc2c(c1)O[C@H](CN(C)Cc1cccnc1)[C@H](C)CN([C@@H](C)CO)S2(=O)=O,98.7% (active)
5,C[C@H](CO)N1C[C@H](C)[C@H](CN(C)Cc2ccc(C(F)(F)F)cc2)OCCCC[C@H](C)Oc2ccc(NS(=O)(=O)c3ccc(Cl)cc3)cc2C1=O,91.8%
6,C[C@@H]1CN([C@H](C)CO)C(=O)c2cc(C#Cc3ccccn3)cnc2O[C@H]1CN(C)Cc1ccccc1,102% (active)
7,C[C@@H]1CCCCO[C@H](CN(C)S(=O)(=O)c2ccc(Cl)cc2)[C@H](C)CN([C@@H](C)CO)C(=O)c2cc(NS(=O)(=O)c3cccs3)ccc2O1,105% (active)
8,CCC(=O)N1CC[C@@H]2[C@@H](CO)N(C)c3ccc(-c4cccc(OC)c4)cc3[C@@H]21,99.1% (active)
9,C[C@H](CO)N1C[C@H](C)[C@@H](CN(C)C(=O)C2CCCCC2)Oc2cc(-c3ccccc3)ccc2S1(=O)=O,107% (active)
10,CN1C(=O)c2cc(NC(=O)Nc3ccccc3F)ccc2OC[C@H]2O[C@H](CC(=O)NCc3ccc(-c4ccccc4)cc3)CC[C@H]21,108% (active)
11,O=S(=O)(c1ccc(F)cc1)N1CCCCN2[C@H](C1)[C@H](c1ccc(C3=CCCCC3)cc1)[C@@H]2CO,106% (active)
12,CS(=O)(=O)N1[C@@H](C#N)[C@H](c2ccc(C#CC3CCCCC3)cc2)[C@@H]1CO,103% (active)
13,C[C@@H]1CCCCO[C@@H](CN(C)CC2CC2)[C@H](C)CN([C@H](C)CO)C(=O)c2cc(NC(=O)C3CCCCC3)ccc2O1,99.2% (active)
14,C[C@@H]1CN([C@@H](C)CO)S(=O)(=O)c2ccc(C#Cc3ccc(F)cc3)cc2O[C@H]1CN(C)C(=O)c1ccccn1,108% (active)
15,CCC(=O)N1CCCCN2[C@H](C1)[C@@H](c1ccc(-c3ccc(F)cc3)cc1)[C@@H]2CO,60.2%
16,C[C@H](CO)N1C[C@H](C)[C@H](CN(C)Cc2ccc(C(F)(F)F)cc2)Oc2ccc(NS(=O)(=O)c3ccc(Cl)cc3)cc2C1=O,106% (active)
17,CCS(=O)(=O)N1CCCCN2[C@@H](CO)[C@@H](c3ccc(-c4ccccc4)cc3)[C@@H]2C1,102% (active)
18,C[C@@H]1CCCCO[C@H](CN(C)C(=O)NC2CCCCC2)[C@H](C)CN([C@H](C)CO)C(=O)c2cc(NS(=O)(=O)c3ccc(Cl)cc3)ccc2O1,106% (active)
19,C[C@@H]1CN([C@@H](C)CO)C(=O)c2cc(NC(=O)Nc3ccc4c(c3)OCO4)ccc2O[C@@H]1CN(C)Cc1ccc(Oc2ccccc2)cc1,101% (active)
20,Cc1noc(C)c1S(=O)(=O)Nc1ccc2c(c1)C(=O)N([C@@H](C)CO)C[C@@H](C)[C@H](CN(C)S(=O)(=O)c1ccc(Cl)cc1)OCCCC[C@H](C)O2,99.1% (active)
21,CCN(C[C@H]1[C@H](c2ccccc2)[C@H](CO)N1C(=O)C1CC1)C(=O)NC1CCCC1,-20.8%
22,C[C@H](CO)N1C[C@H](C)[C@H](CN(C)Cc2ccc(-c3ccccc3)cc2)Oc2ccc(NC(=O)Nc3ccc(F)cc3)cc2CC1=O,110% (active)

row,SMILES,inhibition
1,C[C@H]1CCCCO[C@H](CN(C)S(=O)(=O)c2ccc(Cl)cc2)[C@@H](C)CN([C@@H](C)CO)C(=O)c2cc(NC(=O)Nc3ccc4c(c3)OCO4)ccc2O1,103% (active)
2,C[C@@H]1CCCCO[C@H](CN(C)Cc2ccccc2)[C@H](C)CN([C@H](C)CO)C(=O)c2cc(NS(=O)(=O)c3ccc(Cl)cc3)ccc2O1,99.5% (active)
3,O=C(C[C@H]1CC[C@@H]2[C@H](COC[C@H](O)CN2Cc2ccc(Oc3ccccc3)cc2)O1)N1CCN(c2ccccc2)CC1,101% (active)
4,C[C@@H]1CN([C@@H](C)CO)C(=O)c2cc(NC(=O)Nc3cccc4ccccc34)ccc2O[C@@H](C)CCCCO[C@H]1CN(C)Cc1ccccc1,107% (active)
5,C[C@H](CO)N1C[C@H](C)[C@@H](CN(C)C(=O)Nc2cc(F)ccc2F)Oc2cc(C#CC3CC3)ccc2S1(=O)=O,108% (active)
6,O=C(Nc1ccccc1F)N1CCCCN2[C@H](CO)[C@@H](c3ccc(-c4cccnc4)cc3)[C@H]2C1,61.1%
7,C[C@@H]1CN([C@H](C)CO)C(=O)c2cccc(NC(=O)c3cnccn3)c2O[C@@H]1CN(C)Cc1ccc(C(=O)Nc2ccccc2N)cc1,92.4%
8,COc1ccc(NC(=O)N2CC[C@@H]3[C@@H](CO)N(C)c4ccc(-c5cccc(F)c5)cc4[C@@H]32)cc1,100% (active)
9,COc1ccc(C#Cc2cnc3c(c2)C(=O)N([C@@H](C)CO)C[C@H](C)[C@@H](CN(C)C(C)=O)O3)cc1,19.7%
10,C[C@H](CO)N1C[C@H](C)[C@H](CN(C)C(=O)Nc2ccc(C(F)(F)F)cc2)OCCCC[C@H](C)Oc2ccc(NC(=O)C3CCCCC3)cc2C1=O,109% (active)
11,C[C@@H]1CCCCO[C@H](CN(C)Cc2ccccc2)[C@@H](C)CN([C@@H](C)CO)C(=O)c2cc(NC(=O)Nc3ccc(F)cc3)ccc2O1,101% (active)
12,C[C@H](CO)N1C[C@H](C)[C@H](CN(C)S(=O)(=O)c2ccccc2)Oc2ncc(-c3cccc(C(F)(F)F)c3)cc2C1=O,108% (active)
13,N#C[C@H]1[C@@H](c2ccc(C3=CCCCC3)cc2)[C@@H](CO)N1C(=O)NC1CCCCC1,105% (active)
14,C[C@@H]1CN([C@@H](C)CO)C(=O)c2cc(NC(=O)C3CCCCC3)ccc2O[C@@H](C)CCCCO[C@H]1CN(C)Cc1ccncc1,97.3% (active)
15,O=C(Nc1cc(Cl)cc(Cl)c1)N[C@H]1CC[C@@H](CCNS(=O)(=O)c2cccc(F)c2)O[C@H]1CO,113% (active)
16,OC[C@@H]1Nc2ccc(-c3cccc(F)c3)cc2[C@H]2[C@@H]1CCN2Cc1ccncc1,114% (active)
17,C[C@H]1CN([C@@H](C)CO)C(=O)c2cc(C#CC3CCCCC3)cnc2O[C@H]1CN(C)S(=O)(=O)c1ccccc1,108% (active)
18,C[C@H]1CN([C@@H](C)CO)C(=O)c2ccccc2-c2ccccc2CO[C@@H]1CN(C)S(=O)(=O)c1ccc(C(F)(F)F)cc1,99.2% (active)
19,C[C@H](CO)N1C[C@H](C)[C@H](CN(C)C(=O)Nc2ccc3c(c2)OCO3)Oc2ncc(C#Cc3cccc(F)c3)cc2C1=O,85.5%
20,C[C@H]1CN([C@@H](C)CO)C(=O)Cc2cc(NC(=O)Cc3cn(C)c4ccccc34)ccc2O[C@@H]1CN(C)Cc1ccc(C(F)(F)F)cc1,104% (active)
21,COc1ccc(NC(=O)N(C)C[C@@H]2Oc3c(NC(=O)NC4CCCCC4)cccc3C(=O)N([C@@H](C)CO)C[C@@H]2C)cc1,51.2%
